# Laboratory results taken from PubChem BioAssay (EPA / NIEHS).
# Values joined by “and” are separate entries in the source; they are usually repeats but may differ in a detail not shown here. Equal entries are not always repeated. Results filed as inconclusive are left out. Where a structure was tested more than once in an assay, its records may differ in their call. Active and inactive are the calls of the source. Rule for the calls, unless noted: active = hit-call score of the fitted dose curve at least 0.9, where 1 is the maximum; inactive = score below 0.9.
# How the values were obtained:
# [1] = biological target: Estrogen-related receptor gamma (Homo sapiens) (UniProt P62508); assay: ATG_ERRg_TRANS: Attagene TRANS-FACTORIAL HepG2 Assay for human Estrogen-Related Receptor gamma (ERRg) (AID 2282977; active = hit-call score of the fitted dose curve at least 0.9, where 1 is the maximum;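 note: hits increase reporter signal over DMSO so potencies reflect activators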); settings: HepG2 Attagene TRANS reporter, ERRg transactivation
# Sequence of Estrogen-related receptor gamma (Homo sapiens) (P62508 whole entry, looked up, the tested form may be a part): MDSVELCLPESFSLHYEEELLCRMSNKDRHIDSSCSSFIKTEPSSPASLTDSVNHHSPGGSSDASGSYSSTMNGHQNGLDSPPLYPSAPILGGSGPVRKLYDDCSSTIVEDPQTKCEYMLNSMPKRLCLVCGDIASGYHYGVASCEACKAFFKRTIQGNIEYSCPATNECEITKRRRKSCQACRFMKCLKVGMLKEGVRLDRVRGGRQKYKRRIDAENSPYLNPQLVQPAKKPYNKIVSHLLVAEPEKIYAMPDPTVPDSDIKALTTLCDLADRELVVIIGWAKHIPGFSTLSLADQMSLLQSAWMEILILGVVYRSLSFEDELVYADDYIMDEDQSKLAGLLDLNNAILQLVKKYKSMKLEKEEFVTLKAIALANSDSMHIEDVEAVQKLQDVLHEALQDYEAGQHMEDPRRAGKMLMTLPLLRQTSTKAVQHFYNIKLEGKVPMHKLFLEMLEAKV
# Method in brief: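 HepG2 cells transiently transfected with multiplexed GAL4-UAS reporter units driven by chimeric NR-Gal4 proteins; 24 h exposure. Reporter mRNA quantified by RT-PCR, fluorescent labelling, HpaI digestion and capillary electrophoresis; gain of signal vs DMSO.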
# [2] = biological target: Glucocorticoid receptor (Homo sapiens) (UniProt P04150); assay: ATG_GR_TRANS: Attagene TRANS-FACTORIAL HepG2 Assay for human Glucocorticoid Receptor (GR) (AID 2282978; active = hit-call score of the fitted dose curve at least 0.9, where 1 is the maximum;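 note: activators score as hits since higher reporter transcript over DMSO is fitted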); settings: HepG2 Attagene TRANS GR reporter, mRNA transcription
# Sequence of Glucocorticoid receptor (Homo sapiens) (P04150 whole entry, looked up, the tested form may be a part): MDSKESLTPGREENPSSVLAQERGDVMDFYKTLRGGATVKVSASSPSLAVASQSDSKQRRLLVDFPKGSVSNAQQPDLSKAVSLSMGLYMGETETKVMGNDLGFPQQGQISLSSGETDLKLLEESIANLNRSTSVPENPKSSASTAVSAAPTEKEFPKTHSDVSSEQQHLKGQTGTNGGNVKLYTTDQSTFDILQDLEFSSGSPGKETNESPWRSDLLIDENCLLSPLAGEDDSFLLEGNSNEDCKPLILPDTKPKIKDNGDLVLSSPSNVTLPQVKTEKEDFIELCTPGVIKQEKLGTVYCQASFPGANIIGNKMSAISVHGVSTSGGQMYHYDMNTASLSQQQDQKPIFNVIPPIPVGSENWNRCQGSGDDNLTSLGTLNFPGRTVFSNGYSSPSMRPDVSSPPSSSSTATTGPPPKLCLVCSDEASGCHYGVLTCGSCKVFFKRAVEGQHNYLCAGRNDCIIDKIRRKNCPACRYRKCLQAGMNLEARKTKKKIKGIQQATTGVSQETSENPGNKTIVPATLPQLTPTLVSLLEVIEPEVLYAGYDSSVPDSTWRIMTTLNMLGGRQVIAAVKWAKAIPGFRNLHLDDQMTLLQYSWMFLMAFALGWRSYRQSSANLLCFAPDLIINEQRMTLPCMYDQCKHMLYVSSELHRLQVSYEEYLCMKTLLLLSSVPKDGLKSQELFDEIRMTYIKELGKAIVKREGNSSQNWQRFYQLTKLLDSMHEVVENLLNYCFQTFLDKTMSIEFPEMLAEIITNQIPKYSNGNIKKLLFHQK
# Method in brief: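 Fluorescent capillary-electrophoresis quantitation of reporter mRNA is the readout, taken 24 h after dosing human HepG2 cells carrying transiently transfected GAL4-UAS reporter units activated by chimeric NR-GAL4 fusions; activity scored as induction over DMSO.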
# [3] = biological target: Oxysterols receptor LXR-beta (Homo sapiens) (UniProt P55055); assay: ATG_LXRb_TRANS: Attagene TRANS-FACTORIAL HepG2 Assay for human Liver X Receptor beta (LXRb) (AID 2282981; active = hit-call score of the fitted dose curve at least 0.9, where 1 is the maximum); settings: HepG2 Attagene TRANS GAL4-LXRb reporter, mRNA
# Method in brief: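 HepG2 cells transiently transfected with GAL4-UAS reporter units for chimeric NR-Gal4 proteins, dosed for 24 h. Reporter transcripts measured by RT-PCR and capillary electrophoresis; gain-of-signal fitting relative to DMSO.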
# [4] = biological target: Hepatocyte nuclear factor 4-alpha (Homo sapiens) (UniProt P41235); assay: ATG_HNF4a_TRANS: Attagene TRANS-FACTORIAL HepG2 Assay for human Hepatocyte Nuclear Factor 4 alpha (HNF4a) (AID 2282982; active = hit-call score of the fitted dose curve at least 0.9, where 1 is the maximum); settings: HepG2 HNF4a transactivation reporter, mRNA readout
# Sequence of Hepatocyte nuclear factor 4-alpha (Homo sapiens) (P41235 whole entry, looked up, the tested form may be a part): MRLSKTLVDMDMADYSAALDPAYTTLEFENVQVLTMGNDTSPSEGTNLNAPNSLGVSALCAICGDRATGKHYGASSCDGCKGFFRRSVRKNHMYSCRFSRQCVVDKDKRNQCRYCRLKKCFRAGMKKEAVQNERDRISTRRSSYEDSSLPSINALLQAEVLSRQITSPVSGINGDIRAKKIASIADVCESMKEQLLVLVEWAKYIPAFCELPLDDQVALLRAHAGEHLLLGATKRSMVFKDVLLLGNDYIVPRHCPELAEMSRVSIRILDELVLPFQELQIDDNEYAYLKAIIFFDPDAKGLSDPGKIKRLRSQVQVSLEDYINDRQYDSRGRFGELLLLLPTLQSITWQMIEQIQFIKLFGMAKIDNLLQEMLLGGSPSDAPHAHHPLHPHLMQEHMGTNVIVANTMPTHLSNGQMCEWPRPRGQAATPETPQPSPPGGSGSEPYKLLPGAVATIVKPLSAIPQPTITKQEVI
# Method in brief: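 HepG2 cells transiently transfected with HNF4a-Gal4 chimera and GAL4-UAS reporter units, dosed for 24 h. Reporter mRNA measured by RT-PCR, fluorescent primer extension and capillary electrophoresis; gain-of-signal fitted relative to DMSO.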
# [5] = ATG_M_06_TRANS: Attagene TRANS-FACTORIAL HepG2 Assay for M06 Transcription Factor (Internal Marker) (AID 2282983; active = hit-call score of the fitted dose curve at least 0.9, where 1 is the maximum); settings: HepG2 Attagene TRANS M06 internal marker reporter
# Method in brief: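 Measured by capillary electrophoresis of fluorescently labelled RT-PCR products, this endpoint reflects reporter mRNA in HepG2 cells harbouring exogenous NR-GAL4 reporter constructs after 24 h exposure, with DMSO as baseline.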
# [6] = ATG_M_32_TRANS: Attagene TRANS-FACTORIAL HepG2 Assay for M32 Transcription Factor (Internal Marker) (AID 2282984; active = hit-call score of the fitted dose curve at least 0.9, where 1 is the maximum); settings: HepG2 Attagene TRANS M32 internal marker reporter
# Method in brief: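 HepG2 cells transiently transfected with GAL4-UAS reporter units, dosed for 24 hours. Reporter mRNA quantified by RT-PCR, 6-FAM labelling, HpaI digestion and capillary electrophoresis; internal-marker signal fitted upward relative to DMSO.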
# [7] = biological target: Nuclear receptor subfamily 4 group A member 2 (Homo sapiens) (UniProt P43354); assay: ATG_NURR1_TRANS: Attagene TRANS-FACTORIAL HepG2 Assay for human Nuclear Receptor Related Protein 1 (NURR1) (AID 2282985; active = hit-call score of the fitted dose curve at least 0.9, where 1 is the maximum); settings: HepG2 Attagene TRANS reporter, mRNA readout
# Sequence of Nuclear receptor subfamily 4 group A member 2 (Homo sapiens) (P43354 whole entry, looked up, the tested form may be a part): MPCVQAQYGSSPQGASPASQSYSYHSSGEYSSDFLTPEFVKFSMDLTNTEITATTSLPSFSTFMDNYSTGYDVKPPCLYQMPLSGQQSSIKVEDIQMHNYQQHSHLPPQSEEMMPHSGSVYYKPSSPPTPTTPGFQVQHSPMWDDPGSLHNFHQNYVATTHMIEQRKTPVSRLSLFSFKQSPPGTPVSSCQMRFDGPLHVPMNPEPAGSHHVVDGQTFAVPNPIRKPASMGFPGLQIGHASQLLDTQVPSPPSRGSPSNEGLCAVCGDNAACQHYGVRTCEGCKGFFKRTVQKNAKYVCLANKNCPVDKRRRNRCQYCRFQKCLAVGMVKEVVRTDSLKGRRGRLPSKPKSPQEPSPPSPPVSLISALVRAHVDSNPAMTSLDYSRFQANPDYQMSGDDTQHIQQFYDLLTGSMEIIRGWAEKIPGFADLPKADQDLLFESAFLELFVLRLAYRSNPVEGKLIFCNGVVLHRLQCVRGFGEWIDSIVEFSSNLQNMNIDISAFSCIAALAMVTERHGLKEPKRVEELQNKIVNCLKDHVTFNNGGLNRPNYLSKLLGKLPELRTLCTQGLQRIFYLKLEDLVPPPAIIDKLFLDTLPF
# Method in brief: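 HepG2 cells transiently transfected with NURR1-Gal4 chimera and GAL4-UAS reporter units; after 24 hr compound exposure, reporter mRNA quantified by RT-PCR and capillary electrophoresis; gain of signal fitted against DMSO.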
# [8] = biological target: Transcriptional activator Myb (Homo sapiens) (UniProt P10242); assay: ATG_Myb_CIS: Attagene CIS-FACTORIAL HepG2 Assay for human Myeloblastosis (Myb) Proto-Oncogene Transcription Factor (AID 2282986); settings: HepG2 Attagene CIS-FACTORIAL Myb reporter transcription; actives raise or lower the signal
# Sequence of Transcriptional activator Myb (Homo sapiens) (P10242 whole entry, looked up): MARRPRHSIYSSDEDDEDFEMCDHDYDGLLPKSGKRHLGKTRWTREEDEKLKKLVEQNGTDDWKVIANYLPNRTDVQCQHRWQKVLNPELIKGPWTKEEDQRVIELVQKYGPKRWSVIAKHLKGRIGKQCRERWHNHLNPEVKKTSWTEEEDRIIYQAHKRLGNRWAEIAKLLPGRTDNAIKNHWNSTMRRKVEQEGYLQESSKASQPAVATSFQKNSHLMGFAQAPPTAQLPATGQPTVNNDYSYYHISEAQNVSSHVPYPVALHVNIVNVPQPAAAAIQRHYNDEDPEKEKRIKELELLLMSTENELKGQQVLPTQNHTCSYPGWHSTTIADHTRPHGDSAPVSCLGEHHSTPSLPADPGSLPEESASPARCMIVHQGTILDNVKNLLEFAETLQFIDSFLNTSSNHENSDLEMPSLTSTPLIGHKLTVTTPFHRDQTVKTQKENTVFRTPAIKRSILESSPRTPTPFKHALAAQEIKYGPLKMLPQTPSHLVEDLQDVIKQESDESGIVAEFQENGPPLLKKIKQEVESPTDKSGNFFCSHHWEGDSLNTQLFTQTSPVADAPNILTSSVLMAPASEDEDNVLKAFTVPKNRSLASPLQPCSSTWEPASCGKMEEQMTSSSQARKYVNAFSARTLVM
# Method in brief: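 Reporter transcript levels, quantified by fluorescent RT-PCR and capillary electrophoresis, serve as the read-out. Transfected HepG2 cells carrying cis-promoter reporter units are dosed for 24 hours, and curves are fitted bidirectionally against DMSO controls.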
# [9] = biological target: Nuclear respiratory factor 1 (Homo sapiens) (UniProt Q16656); assay: ATG_NRF1_CIS: Attagene CIS-FACTORIAL HepG2 Assay for human Nuclear Respiratory Factor 1 (NRF1) Orphan Gene (AID 2282987); settings: HepG2 NRF1 cis-element reporter, Attagene multiplex; actives raise or lower the signal
# Sequence of Nuclear respiratory factor 1 (Homo sapiens) (Q16656 whole entry, looked up): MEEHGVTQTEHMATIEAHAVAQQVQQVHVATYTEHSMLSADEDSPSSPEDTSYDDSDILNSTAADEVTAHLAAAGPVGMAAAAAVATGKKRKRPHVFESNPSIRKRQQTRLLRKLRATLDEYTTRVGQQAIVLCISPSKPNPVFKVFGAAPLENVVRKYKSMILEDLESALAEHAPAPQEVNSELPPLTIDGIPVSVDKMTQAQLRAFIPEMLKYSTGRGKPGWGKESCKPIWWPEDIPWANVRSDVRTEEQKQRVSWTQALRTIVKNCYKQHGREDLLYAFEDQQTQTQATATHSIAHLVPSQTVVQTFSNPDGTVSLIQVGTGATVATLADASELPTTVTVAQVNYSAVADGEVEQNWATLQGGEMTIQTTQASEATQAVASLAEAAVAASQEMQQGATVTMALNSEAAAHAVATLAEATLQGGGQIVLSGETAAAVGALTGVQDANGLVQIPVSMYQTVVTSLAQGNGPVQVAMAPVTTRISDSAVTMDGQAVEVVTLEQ
# Method in brief: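 Multiplexed cis-reporter assay, HepG2 cells, 24 h treatment. Total RNA → oligo(dT) RT → PCR with reporter-specific primers → 6-FAM primer extension → HpaI cut → CE. Bidirectional fit vs DMSO.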
# [10] = ATG_NFI_CIS: Attagene CIS-FACTORIAL HepG2 Assay for human Nuclear Factor I (NFI) (AID 2282989); settings: HepG2 cis-regulatory reporter, NFI response element transcription; actives raise or lower the signal
# Method in brief: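 Reporter transcription driven by endogenous transcription factors in HepG2 cells; 24 h treatment. Quantitation by labelled RT-PCR fragments on capillary electrophoresis, gain- or loss-of-signal relative to DMSO.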
# [11] = biological target: Myc proto-oncogene protein (Homo sapiens) (UniProt P01106); assay: ATG_Myc_CIS: Attagene CIS-FACTORIAL HepG2 Assay for human Myelocytomatosis (Myc) Proto-Oncogene Transcription Factor (AID 2282990); settings: HepG2, Attagene cis-reporter transcription factor activity; actives raise or lower the signal
# Sequence of Myc proto-oncogene protein (Homo sapiens) (P01106 whole entry, looked up, the tested form may be a part): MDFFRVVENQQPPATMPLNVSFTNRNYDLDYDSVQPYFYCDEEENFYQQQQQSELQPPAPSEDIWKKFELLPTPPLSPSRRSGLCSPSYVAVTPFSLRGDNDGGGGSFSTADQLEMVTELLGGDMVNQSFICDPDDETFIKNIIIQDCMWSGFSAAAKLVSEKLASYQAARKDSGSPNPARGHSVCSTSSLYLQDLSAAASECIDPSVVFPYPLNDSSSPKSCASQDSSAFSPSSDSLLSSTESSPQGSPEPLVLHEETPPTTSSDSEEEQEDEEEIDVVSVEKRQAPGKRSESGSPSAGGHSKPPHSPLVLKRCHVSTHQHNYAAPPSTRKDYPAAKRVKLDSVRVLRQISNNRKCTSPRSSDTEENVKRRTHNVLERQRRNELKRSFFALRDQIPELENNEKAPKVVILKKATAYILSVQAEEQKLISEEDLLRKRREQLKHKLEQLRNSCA
# Method in brief: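 Fluorescence intensity of reporter-specific cDNA fragments, separated by capillary electrophoresis, gives the signal. Transfected HepG2 cells carrying cis-promoter reporter constructs are incubated with compound for 24 h; DMSO serves as baseline.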
# [12] = ATG_NRF2_ARE_CIS: Attagene CIS-FACTORIAL HepG2 Assay for human Nuclear Factor Erythroid 2 Related Factor 2 (NFR2) response to Antioxidant Response Elements (ARE) (AID 2282992); settings: HepG2 Attagene ARE/NRF2 reporter, transcription factor activity; actives raise or lower the signal;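 for AC50: reporter mRNA level measured by RT-PCR and capillary electrophoresis fluorescence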
# Method in brief: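 HepG2 cells transiently transfected with multiplexed cis-regulated reporter transcription units measure endogenous transcription factor activity. Reporter mRNA at 24 h is quantified by RT-PCR, fluorescent labelling and capillary electrophoresis, with bidirectional fitting relative to DMSO.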
# [13] = ATG_Oct_MLP_CIS: Attagene CIS-FACTORIAL HepG2 Assay for human Octamer-Binding Transcription Factor (Oct) (AID 2282993); settings: HepG2 Attagene cis-factorial Oct reporter, mRNA; actives raise or lower the signal
# Method in brief: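 Transfected HepG2 cells, 24 h treatment. Reporter mRNA quantified by RT-PCR–capillary electrophoresis; bidirectional fitting against DMSO.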
# [14] = biological target: Cellular tumor antigen p53 (Homo sapiens) (UniProt P04637); assay: ATG_p53_CIS: Attagene CIS-FACTORIAL HepG2 Assay for human p53 Transcription Factor (AID 2282994); settings: HepG2 p53 cis-element reporter, Attagene mRNA; actives raise or lower the signal
# Sequence of Cellular tumor antigen p53 (Homo sapiens) (P04637 whole entry, looked up): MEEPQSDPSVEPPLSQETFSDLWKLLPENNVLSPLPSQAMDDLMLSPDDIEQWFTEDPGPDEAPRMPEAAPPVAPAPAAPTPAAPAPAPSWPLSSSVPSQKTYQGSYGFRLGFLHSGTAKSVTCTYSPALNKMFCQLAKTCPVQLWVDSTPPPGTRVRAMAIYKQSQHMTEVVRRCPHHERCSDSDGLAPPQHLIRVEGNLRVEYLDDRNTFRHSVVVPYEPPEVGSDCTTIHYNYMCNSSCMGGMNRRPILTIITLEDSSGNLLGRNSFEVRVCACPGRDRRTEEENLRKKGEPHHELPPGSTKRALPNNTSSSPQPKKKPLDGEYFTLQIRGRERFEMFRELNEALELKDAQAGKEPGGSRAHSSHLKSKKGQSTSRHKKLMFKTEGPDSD
# Method in brief: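 HepG2 cells transiently transfected with multiplexed cis-regulated reporter transcription units read endogenous TF activity. After 24 h compound exposure, reporter mRNA was quantified by RT-PCR, fluorescent labelling, HpaI digestion and capillary electrophoresis; bidirectional fits versus DMSO baseline.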
# [15] = BSK_3C_TissueFactor: BioMAP Diversity Plus: 3C Assay for Tissue Factor Biomarker Activity (AID 2282997); settings: BioMAP 3C HUVEC, tissue factor biomarker readout; actives raise or lower the signal
# Method in brief: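 Values derive from bidirectional curve fitting against DMSO of Tissue Factor ELISA signals, taken 24 h after dosing primary human umbilical vein endothelial cells.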
# [16] = BSK_3C_uPAR: BioMAP Diversity Plus: 3C Assay for Urokinase-type plasminogen activator receptor (uPAR) Biomarker Activity (AID 2282998); settings: BioMAP 3C HUVEC, uPAR biomarker ELISA; actives raise or lower the signal
# Method in brief: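 Readout: ELISA for surface uPAR. System: human umbilical vein endothelial primary cells, 24 h after chemical exposure. Analysis: bidirectional fit, DMSO baseline.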
# [17] = biological target: Bile acid receptor (Homo sapiens) (UniProt Q96RI1); assay: ATG_FXR_TRANS: Attagene TRANS-FACTORIAL HepG2 Assay for Farnesoid X Receptor (FXR) (AID 2282979; active = hit-call score of the fitted dose curve at least 0.9, where 1 is the maximum;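 note: hits raise reporter mRNA above DMSO so AC50 marks FXR activation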); settings: HepG2 Attagene TRANS FXR-GAL4 reporter transcription
# Sequence of Bile acid receptor (Homo sapiens) (Q96RI1 whole entry, looked up, the tested form may be a part): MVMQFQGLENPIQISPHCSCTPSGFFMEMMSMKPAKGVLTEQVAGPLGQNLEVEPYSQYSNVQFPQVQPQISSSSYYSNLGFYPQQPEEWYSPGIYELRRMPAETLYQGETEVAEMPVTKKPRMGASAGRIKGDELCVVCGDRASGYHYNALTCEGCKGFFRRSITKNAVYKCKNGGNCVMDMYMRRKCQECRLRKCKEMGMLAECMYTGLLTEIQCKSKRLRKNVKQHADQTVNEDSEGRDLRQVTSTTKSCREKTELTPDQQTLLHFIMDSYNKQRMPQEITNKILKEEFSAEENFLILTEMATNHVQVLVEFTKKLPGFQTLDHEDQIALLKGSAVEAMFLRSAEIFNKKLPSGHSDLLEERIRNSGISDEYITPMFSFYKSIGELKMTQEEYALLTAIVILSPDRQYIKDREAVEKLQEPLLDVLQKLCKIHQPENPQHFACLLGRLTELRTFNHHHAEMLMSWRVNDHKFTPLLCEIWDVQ
# Method in brief: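 Chimeric FXR-GAL4 activity in transiently transfected human HepG2 liver cells is scored as induction of reporter mRNA after 24 h of dosing. Detection uses RT-PCR with fluorescent labelling and capillary electrophoresis, with DMSO serving as baseline.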
# [18] = ATG_NF_kB_CIS: Attagene CIS-FACTORIAL HepG2 Assay for human Nuclear Factor Kappa B (NF-kB) (AID 2282991); settings: HepG2 Attagene cis-factorial NF-kB reporter mRNA; actives raise or lower the signal
# Method in brief: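 Transient MRTU transfection of human HepG2 liver cells → 24 h chemical exposure → total RNA, oligo(dT) RT → PCR, 6-FAM primer extension, HpaI digest 2 h 37 C → CE fragment analysis. Bidirectional fitting, DMSO negative control.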
# [19] = BSK_3C_VCAM1: BioMAP Diversity Plus: 3C Assay for Vascular cell adhesion molecule 1 (VCAM1) Biomarker Activity (AID 2282999); settings: BioMAP 3C HUVEC, VCAM1 ELISA, cytokine-stimulated; actives raise or lower the signal
# Method in brief: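 Human umbilical vein endothelial cells (3C system), biomarker read by ELISA 24 h after dosing; bidirectional fit against DMSO baseline. Cytotoxicity tracked by SRB total-protein staining in parallel cultures at biomarker time.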
compound,measurement,setting,value
CO/C=C(/C(=O)OC)c1ccccc1Oc1cc(Oc2ccccc2C#N)ncn1,outcome,[1],inactive
same,outcome,[2],inactive
same,outcome,[3],inactive
same,outcome,[4],inactive
same,outcome,[5],inactive
same,outcome,[6],inactive
same,AC50,[7],71.2 µM (active)
same,outcome,[7],inactive
same,outcome,[8],inactive
same,AC50,[9],65.6 µM (active)
same,outcome,[9],inactive
same,outcome,[10],inactive
same,outcome,[11],inactive
same,outcome,[12],inactive
same,AC50,[13],15.6 µM (active)
same,outcome,[13],inactive
same,outcome,[14],inactive
same,AC50,[15],21.1 µM (active) and 24.6 µM (active)
same,outcome,[15],inactive
same,AC50,[16],13.3 µM (active) [middle of 4 runs]
COC(=O)C=C(C)OP(=O)(OC)OC,outcome,[1],inactive
same,outcome,[2],inactive
same,outcome,[17],inactive
same,outcome,[3],inactive
same,outcome,[4],inactive
same,outcome,[6],inactive
same,outcome,[7],inactive
same,outcome,[8],inactive
same,outcome,[9],inactive
same,outcome,[10],inactive
same,outcome,[11],inactive
same,AC50,[12],50 µM (active)
same,outcome,[13],inactive
same,outcome,[14],inactive
same,outcome,[15],inactive
same,outcome,[16],inactive
CNC(=O)ON=CC(C)(C)SC,outcome,[1],inactive
same,outcome,[2],inactive
same,outcome,[17],inactive
same,outcome,[3],inactive
same,outcome,[4],inactive
same,outcome,[5],inactive
same,outcome,[6],inactive
same,outcome,[7],inactive
same,outcome,[8],inactive
same,AC50,[9],43.4 µM (active)
same,outcome,[9],inactive
same,outcome,[10],inactive
same,outcome,[11],inactive
same,outcome,[18],inactive
same,outcome,[12],inactive
same,outcome,[13],inactive
same,outcome,[14],inactive
same,outcome,[15],inactive
same,outcome,[16],inactive
CCCCNC(=O)OCC#CI,outcome,[1],inactive
same,outcome,[2],inactive
same,outcome,[17],inactive
same,outcome,[3],inactive
same,AC50,[4],64.2 µM (active)
same,outcome,[5],inactive
same,outcome,[8],inactive
same,outcome,[9],inactive
same,AC50,[10],49 µM (active)
same,outcome,[10],inactive
same,AC50,[11],26.4 µM (active)
same,outcome,[11],inactive
same,AC50,[12],27.6 µM (active)
same,outcome,[12],inactive
same,AC50,[13],29.9 µM (active)
same,outcome,[13],inactive
same,AC50,[14],33.5 µM (active)
same,outcome,[14],inactive
same,AC50,[15],11.6 µM (active) and 21.2 µM (active)
same,AC50,[16],13.4 µM (active) and 12.9 µM (active)
COC(=O)c1ccccc1C(=O)OC,outcome,[1],inactive
same,outcome,[2],inactive
same,outcome,[17],inactive
same,outcome,[3],inactive
same,outcome,[6],inactive
same,outcome,[8],inactive
same,outcome,[9],inactive
same,outcome,[10],inactive
same,outcome,[11],inactive
same,outcome,[18],inactive
same,outcome,[12],inactive
same,outcome,[13],inactive
same,outcome,[14],inactive
same,outcome,[15],inactive
same,outcome,[16],inactive
same,outcome,[19],inactive
COc1nc(NC(C)C)nc(NC(C)C)n1,outcome,[1],inactive
same,outcome,[2],inactive
same,outcome,[17],inactive
same,outcome,[3],inactive
same,outcome,[4],inactive
same,outcome,[5],inactive
same,outcome,[6],inactive
same,outcome,[7],inactive
same,outcome,[8],inactive
same,outcome,[9],inactive
same,outcome,[10],inactive
same,outcome,[11],inactive
same,outcome,[18],inactive
same,outcome,[12],inactive
same,AC50,[13],41.1 µM (active)
same,outcome,[13],inactive
same,outcome,[14],inactive
same,outcome,[15],inactive
same,outcome,[16],inactive
same,outcome,[19],inactive
